30 compounds from PubChem BioAssay (NCI) can be followed below.

The panel holds about 83,000 compounds, 20% with a hit somewhere; the sample as a whole holds those more often.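 How to read the values: 0–100, growth inhibition (40 = 60% inhibited); 0, no net growth; -100 to 0, cell death (-40 = 40% of starting cells died; -100 = all dead).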 A number with no mark means an inactive call. Active and inactive are the calls of the source. The calls were made as follows: active = growth percent below 10; inactive = the rest.

Common to all, as to assay: NCI-60 one-dose screen, 48 h (100 = growth as untreated, 0 = no growth, -100 = all killed)
What all share (conditions): 10 µM unless noted

Assay [1] relates to SK-MEL-2 melanoma.
For assay [2], the system named is EKVX NSCLC.
Assay [3] relates to UO-31 renal.
In assay [4] the test system is TK-10 renal.
The test system of assay [5] is CAKI-1 renal.
Assay [6] has as its system A498 renal.
Assay [7] deals with MOLT-4 leukemia.
In assay [8] the test system is SN12C renal.
Assay [9] deals with CCRF-CEM leukemia.
In assay [10] the test system is ACHN renal.

In the case of `O=C(/C=C/c1ccccc1)c1cccc(O)c1`, the growth was 115% in [1]; 108% in [2]; 72.6% in [3]; 109% in [4]; 93.6% in [5]; 114% in [6]. Also, in assay [7], the growth was 86.7%.
On to `CCCCCCCCCCCCCCCCNC(=O)OC(C)C`, for which the growth is 58.7% in assay [1]; 22.8% in assay [2]; 64.3% in assay [8]; -3.04% (active) in [4]; 28.5% in assay [5]; 75.1% in assay [6]. Besides, the figures for the growth in assay [9] and in assay [7] were 7.75% (active) and 7.03% (active), respectively.
Regarding `O=C1/C(=C/c2ccc(Cl)cc2)CN(Cc2cn(CCNc3ccnc4cc(Cl)ccc34)nn2)C/C1=C\c1ccc(Cl)cc1`, the growth in assay [1] is -89% (active); in [8] it was -76.1% (active); in [3], -97.1% (active); in assay [4], -89% (active); in assay [10] it was -100% (active); in assay [5] it was 6.59% (active). In addition, the growth in assay [6] was -100% (active); in assay [9], -7.97% (active); in [7] it was -20.7% (active).
In the case of `N#Cc1c(-c2ccccc2)nc(SCC(=O)N2CCN(c3ccccc3)CC2)[nH]c1=O`, the growth in assay [1] was 113%; in assay [8] it was 110%; in assay [3], 87.6%; in assay [4] it was 145%; in assay [10], 101%; in assay [5], 97.7%. For the same compound, the growth in assay [6] was 116%; in [9], 100%.
For the compound `c1coc(CNc2ccnc(Nc3ccc(OCCN4CCCCC4)cc3)n2)c1`, the growth is 104% in assay [1]; 95.1% in [2]; 78% in assay [8]; 107% in assay [4]; 100% in assay [10]; 81.4% in [9]. Also, the growth in assay [7] is 81.1%.
On to `Cn1c2ccc(Br)cc2c2c3c(c4c5ccccc5[nH]c4c21)C(=O)N(O)C3=O`, for which the growth in [1] was -74.4% (active); in [8], -71.9% (active); in assay [3], -95.4% (active); in assay [4] it was -72.2% (active); in assay [10], -66.3% (active); in assay [5] it was -76.6% (active). Further, the growth is -43.7% (active) in [6], -16% (active) in assay [9] and -28% (active) in [7].
Regarding `COc1cc(C2C3=C(COC3=O)Nc3cc4c(cc32)OCO4)cc2c1OCO2` (stereo not given), the growth in assay [1] is 41.6%; in assay [2], 44.6%; in [8] it was 23.4%; in assay [4], 55%; in assay [6] it was 21.3%; in assay [9], 8.12% (active). For the same compound, the growth in [7] is 12.1%.
For `COc1ccc(-c2nc(-c3nc4cc(C)c(C)cc4[nH]3)cc3c2[nH]c2ccccc23)cc1`, the growth in assay [1] was 86.9%; in [8] it was 55.2%; in assay [3], 56.3%; in assay [4] it was 81.4%; in assay [10], 39.6%; in [5], 66.2%. Besides, the values for the growth in assay [6], in [9] and in assay [7] were 93.6%, -7.91% (active) and 12.7%, respectively.
With `O=C1C2(c3ccccc3)C(c3ccccc3)=C(c3ccccc3)C1(c1ccccc1)C1CC=CC12` (stereo not given), the growth in assay [1] is 82.6%; in [8] it was 86.1%; in [3], 61.6%; in assay [4], 118%; in assay [10] it was 86.7%; in assay [5] it was 52.6%. The growth in assay [6] is 89.2%; in [9], 84.2%; in [7], 84.4%.
As for `Fc1ccc(-c2nc(-c3nc4ncccc4[nH]3)cc3c2[nH]c2ccccc23)cc1F`, the growth was 83.1% in assay [1]; 72.5% in [8]; 41.9% in [3]; 91.7% in assay [4]; 83% in assay [10]; 92.3% in assay [5]. Besides, the growth in assay [6] was 88.4%; in [9] it was 67.2%; in assay [7] it was 49.8%.
`O=C(O)COc1ccc(-c2cssc2=S)cc1`: the growth was 90.8% in assay [1]; 103% in [8]; 88.9% in [3]; 93.9% in [4]; 103% in [10]; 104% in assay [5]. Moreover, the values for the growth in assay [6], in [9] and in [7] were 88.2%, 90.3% and 102%, respectively.
`O=c1c2sc3ncccc3c2nnn1-c1ccccc1`: the growth in [1] was 101%; in [8], 98.7%; in [3], 90.6%; in assay [4] it was 126%; in assay [10], 106%; in [5] it was 93.5%. Further, the results for the growth in assay [6], in [9] and in assay [7] were 102%, 90.7% and 97.7%, respectively.
With `CCOC(=O)NNC(=S)Nc1ccccc1`, the growth was 116% in assay [1]; 99% in assay [8]; 89.4% in [3]; 111% in [4]; 105% in [10]; 92.3% in assay [5]. Moreover, the growth is 95.1% in assay [6], 106% in assay [9] and 106% in assay [7].
With `O=C(Nc1cccc(-n2cc(-c3ccncc3)c(-c3ccc(Cl)c(O)c3)n2)c1)Nc1ccc(Cl)c(Cl)c1`, the growth in assay [1] was -25.4% (active); in assay [8], 18%; in assay [3], 21%; in [4] it was 7.16% (active); in [10] it was 12.8%; in assay [5], 22.5%. The values for the growth in [6], in [9] and in assay [7] were 31.1%, 13.7% and 7.64% (active), respectively.
In the case of `COc1cc(C2CC(c3ccc4c(c3)OCO4)=NN2C=O)cc(OC)c1OC` (stereo not given), the growth in assay [1] is 31.3%; in assay [2], 37.9%; in assay [8] it was 46.3%; in assay [4], 53.2%; in [5] it was 6.42% (active); in assay [6], 31.2%. Moreover, the growth in assay [9] is 24.5%; in assay [7] it was 45%.
Consider `COc1cc(/C=C/c2cc(/C=C/c3ccc(O)c(OC)c3)n(C(N)=O)n2)ccc1O`, for which the growth in assay [1] is -52.7% (active); in assay [8], -5.22% (active); in assay [3], -22.1% (active); in assay [4] it was 4.79% (active); in assay [10] it was -11.2% (active); in [5] it was 14.1%. Also, the values for the growth in [6], in [9] and in [7] were -24.4% (active), -22.9% (active) and -33% (active), respectively.
For `CC(C)OC(=O)N1CCOCC1`, the growth in [1] was 101%; in assay [2], 126%; in assay [8], 97.7%; in assay [4], 101%; in assay [5], 105%; in [9] it was 102%. The growth in assay [7] is 110%.
For the compound `Cc1ccc2nc(-c3cc4c([nH]c5ccccc54)c(-c4ccc(F)c(F)c4)n3)[nH]c2c1`, the growth is 94% in [1]; 81.8% in assay [8]; 65.4% in assay [3]; 117% in assay [4]; 85.9% in [10]; 93.6% in assay [5]. Further, the growth was 106% in assay [6], 16.8% in assay [9] and 35.4% in assay [7].
For the compound `COC(=O)c1cc(=O)nc(N/N=C/c2ccco2)s1`, the growth is 117% in assay [1]; 102% in [8]; 87.5% in [3]; 118% in assay [4]; 104% in assay [10]; 105% in assay [5]. The growth in assay [6] was 99.5%; in [9], 95.6%; in [7] it was 94.9%.
For `Cc1ccc(S(=O)(=O)Nc2c(Br)cc(Br)cc2C(N)=O)cc1`, the growth in [1] was 113%; in assay [8], 101%; in [3] it was 91.9%; in assay [4] it was 161%; in [10] it was 101%; in assay [5] it was 103%. Besides, the growth in assay [6] was 107%; in assay [9], 95.1%.
As to `COc1ccc(C2C=C(c3ccc(N)cc3)N=C3SC=CN32)cc1OC` (stereo not given), the growth in assay [1] was 108%; in assay [8], 105%; in [3] it was 82.2%; in assay [4] it was 98.1%; in [10], 99.9%; in assay [5] it was 101%. In addition, the growth in assay [6] was 108%; in assay [9], 97.7%; in assay [7], 90.6%.
Consider `CN1CCN(Cc2ccc(NC(=O)c3nc4ccc5[nH]ncc5c4c4c3CCC4)cc2C(F)(F)F)CC1`, for which the growth in assay [1] is 104%; in assay [8], -82.7% (active); in assay [3] it was -96.3% (active); in assay [4] it was -91.2% (active); in [10], -99.6% (active); in assay [5], -97.4% (active). Further, the growth was 84.6% in assay [6], -9.12% (active) in assay [9] and -38.7% (active) in [7].
Regarding `COc1ccc(S(=O)(=O)n2ccc(-c3ccc4c(c3)CCC(C)(C)O4)n2)cc1OC`, the growth in [1] is 56.2%; in assay [8] it was 83.1%; in assay [3], 68.5%; in [4] it was 72.1%; in assay [10], 78%; in [5] it was 58.3%. Further, the growth is 52.8% in assay [6], 82.2% in [9] and 63.8% in assay [7].
As for `CCC1=CCC[C@@]2(C)CCC[C@@]3(C)CCCC(C)(C)[C@]1([O-])[O+]32`, the growth in [1] was 110%; in assay [8], 106%; in assay [3], 100%; in [4] it was 109%; in [10], 105%; in [5], 94.7%. Moreover, the growth is 83.3% in assay [6], 127% in assay [9] and 104% in assay [7].
With `Cc1ccc(S(=O)(=O)NCCNc2nccc(-c3c(-c4ccc(O)cc4)nc4sccn34)n2)cc1`, the growth in assay [1] is 114%; in [8] it was 93.3%; in assay [3], 84%; in assay [4], 121%; in assay [10], 93%; in assay [5] it was 98.2%. For the same compound, the growth in assay [6] is 104%; in assay [9], 86.8%; in assay [7] it was 59%.
Take `CC(=O)Nc1ccc(S(=O)(=O)n2ccc(-c3ccc4c(c3)CCC(C)(C)O4)n2)cc1`: the growth in [1] is 53.5%; in assay [8] it was 89%; in assay [3] it was 67.9%; in assay [4], 55.1%; in assay [10] it was 79.3%; in [5], 48.8%. For the same compound, the growth in assay [6] is 21.9%; in assay [9] it was 55.4%; in [7], 50.7%.
`Cc1cc(C2(c3cc(C)c(O)cc3C)OS(=O)(=O)c3ccccc32)c(C)cc1O`: the growth is 111% in [1]; 105% in assay [2]; 96.7% in assay [8]; 88.5% in assay [4]; 105% in assay [10]; 93.9% in assay [6]. In addition, the growth in [9] was 93.7%; in assay [7] it was 96.3%.
As to `C=C(C)[C@@H]1CC[C@]2(C(=O)N3CCNCC3)CC[C@]3(C)[C@H](CC[C@@H]4[C@@]5(C)C/C(=C/c6ccncc6)C(=O)C(C)(C)[C@@H]5CC[C@]43C)[C@@H]12`, the growth in [1] was 107%; in assay [8], 106%; in [3], 90.3%; in assay [4], 102%; in assay [10], 103%; in assay [5], 95.6%. Besides, the growth is 111% in assay [6], 101% in [9] and 95.6% in assay [7].
As to `CCC(=O)OC1=CN2C(=NC(c3ccc(N)cc3)=CC2c2cc(OC)c(OC)c(OC)c2)S1` (stereo not given), the growth in [1] was 64%; in [8], 53.5%; in [3], 58.7%; in [4], 79.2%; in [10] it was 60.5%; in assay [5] it was 75.1%. Further, the growth in assay [6] is 81.9%; in assay [9], 8.95% (active); in assay [7], 39.8%.
On to `Fc1ccccc1-c1nc(-c2nc3cc(Cl)c(Cl)cc3[nH]2)c2ccccn12`, for which the growth in assay [1] is 81.5%; in assay [8] it was 70.7%; in [3] it was 62.6%; in [4], 76.5%; in [6] it was 104%; in assay [9], 81.9%. Besides, in assay [7], the growth was 67.1%.
